Assay results published in PubChem BioAssay AID1458 (National Center for Advancing Translational Sciences (NCATS), 2008).
The campaign covered roughly 210,000 compounds. About 5,900 (2.8%) were called active. Roughly 5% stayed inconclusive and do not appear here. The sample holds actives, similar compounds and a random draw of the others, so the mix is not that of the screen. Unmarked numbers belong to inactive results. The call rests on the fitted dose curve; in most records, active means well fitted activation curve with a large enough effect; inconclusive means small, poorly fitted or top-dose-only effect; inactive means no such curve, though single readings can be large or run the other way.

test: qHTS Assay for Enhancers of SMN2 Splice Variant Expression; conditions: HEK293 SMN2-luciferase splicing reporter, luminescence, 30-36 h; series mostly up to 46.1 µM; activity change, positive = activation: at the top concentration; further: nearly all actives have a fitted effect of over 55% in size; on activity change, positive = activation: % of control where 0% means no effect
Text: NIH Chemical Genomics Center [NCGC] NIH Molecular Libraries Probe Production centers Network [MLPCN] MLPCN Grant: R03 MH084179-01 Assay Submitter (PI): Elliot Androphy NCGC Assay Overview: Spinal muscular atrophy (SMA) is caused by insufficient levels of the survival motor neuron protein SMN. The SMN locus on chromosome 5q13 contains two inverted copies of SMN called SMN1 and SMN2 which are 99% identical at the amino acid level. SMN1 is a fully functional protein and SMN2 skips exon 7 90% of the time. Skipping of exon 7 produces non-functional protein product. 10% of the SMN2 protein includes exon 7 and is fully functional. In the SMA disease state, mutations in the SMN1 locus are the cause of the disease state. Because only 10% of SMN2 is of the fully functional form, it is not sufficient to overcome the deficiency produced by the loss of the SMN1 product. A therapy that either increase the amount of SMN2 product made or to increase the inclusion of exon 7 has been proposed for the treatment of SMA. We have designed an assay to identify small molecules that can increase the amount of functional SMN2 product by appending a luciferase reporter gene after the native SMN2 gene, such that inclusion of exon 7 in the expressed product places the luciferase sequence in frame, thus generating functional luciferase enzyme.
NCGC Assay Protocol Summary: This screen utilizes a luciferase reporter gene assay, combining the promoter and splicing based cassettes in tandem with the major portion of the native SMN2 cDNA, and then transfected into HEK293 cells. Compounds that increase luciferase signal presumably enhance expression of the functional SMN2 splice variant. Passaging media contained DMEM w/ glutamax (+phenol red) 10% FCS, 1x pen/strep, 200 ug/ml hygro, 1x sodium pyruvate. Assay media contained DMEM w/ glutamax (-phenol red) 10% FCS, 1x pen strep, 1x pyruvate Sequence, Parameter, Value, Description (1) Cells, […], 2000 cells/well, 1536 TC treated White solid bottom plate (2) Time, 10-12 hours, 37C 5% CO2 (3) Compound, 23 nl, MLSMR Library (4) Control Compound, 23 nL, Sodium butyrate st 4.5mM (final) conc (5) Time, 30-36 hours, 37C 5% CO2 (6) Reagent, 3 ul, One Glo (TM) from Promega (7) Time, 5-15 minutes, Room temp (8) Detector, Viewlux: luminescent read, 60 second integration, high speed 2x binning Keywords: Spinal muscular atrophy, SMA, SMN2, high throughput screening, MLSMR, MLPCN, NIH Roadmap, qHTS and NCGC
Potency means the concentration at half of the fitted maximal effect.

Row | SMILES | activity change, positive = activation [%] | Potency
1 | COc1cccc(CNC(=O)Cn2ncn3c(cc4ccccc43)c2=O)c1 | 5.36 | 
2 | O=C(/C=C/c1ccc(Cl)cc1)Nc1ccc(S(=O)(=O)Nc2ncccn2)cc1 | 2.19 | 
3 | CC(C)(C)NC(=O)NC(=O)COC(=O)Cc1ccc(Cl)cc1Cl | 9.02 | 
4 | O=C(Nc1ccccc1)c1cc2ccccc2[nH]1 |  | 11.2 µM (active)
5 | CCC1CCCCN1S(=O)(=O)c1ccc(NC(=O)c2cc(=O)c3ccccc3o2)cc1 (centres undefined) | 17 | 
6 | N=c1oc2ccccc2cc1C(=O)N/N=C/c1ccccc1 | -26.9 | 
7 | CCOc1ccc2oc(=O)cc(CN3CCN(C(=O)c4ccc(F)cc4)CC3)c2c1 | -15.9 | 
8 | Cc1ccnc(NC(=O)CCCOc2ccccc2)c1 | -24.8 | 
9 | COc1ccc(C(=O)n2nc(-c3ccc(Cl)cc3)nc2N)cc1OC |  | 25.1 µM (active)
10 | COC(=O)c1cn(CC(=O)NCc2cccs2)c2ccccc12 |  | 22.4 µM (active)
11 | O=C(Nc1nncs1)c1ccccc1NS(=O)(=O)c1cccs1 | -4.37 | 
12 | COc1cc(OC)c(NC(=O)c2c3c(nn2C)-c2ccccc2SC3)cc1Cl | -7.27 | 
13 | CSc1ccc(NC(=O)Cn2nnnc2-c2ccccc2F)cc1 | -1.68 | 
14 | Cc1nn(-c2ccc([N+](=O)[O-])cc2)c(N)c1-c1ccccc1 |  | 10 µM (active)
15 | CC(CC(=O)O)C(=O)c1ccc(Cl)c([N+](=O)[O-])c1 (centres undefined) | 5.72 | 
16 | CCOc1ccc2nc(N3CCCC(C(=O)Nc4cc(C)ccc4C)C3)sc2c1 (centres undefined) |  | 14.1 µM (active)
17 | COC(=O)c1ccc(C2C(C(=O)Nc3ccccc3)=C(C)Nc3nc4ccccc4n32)cc1 (centres undefined) | -7.04 | 
18 | Cc1ccc(CCNC(=O)c2ccc3c(c2)N(Cc2cc(C)ccc2C)C(=O)c2ccccc2S3=O)cc1 (centres undefined) | -9.89 | 
19 | CCOC(=O)c1ccccc1NC(=O)CCc1c(C)nc2c(c1C)c(=O)n(C)c(=O)n2C | 3.25 | 
20 | CCOc1ncccc1C(=O)OCc1cn2cc(Cl)ccc2n1 | 0.0582 | 
21 | COC(=O)c1c(NC(=O)c2cc(=O)c3c(C)cc(C)cc3o2)sc2c1CCCC2 | 8.45 | 
22 | COc1ccc2c(c1)CCc1c(C(=O)Nc3c(C)n(C)n(-c4ccccc4)c3=O)noc1-2 | -28 | 
23 | Oc1ccc(/C=N/NC2=NCCCCC2)c(O)c1 |  | 12.6 µM (active)
24 | CCOC(=O)c1c(C)[nH]c2c1-c1ccccc1C(=O)C2=O | -106 | 
25 | CCCN1CCN(CCCNC(=O)Cn2nc(CC)n3c(cc4occc43)c2=O)CC1 | -2.11 | 
26 | CCS(=O)(=O)c1ccc2oc(SCC(=O)N3c4ccccc4CC3C)nc2c1 (centres undefined) | -17.6 | 
27 | Cc1ccc2nc3c(cc(C(=O)NC4CCCCC4)c(=N)n3C(C)C)c(=O)n2c1 | -15 | 

Row | SMILES | activity change, positive = activation [%] | Potency
28 | CCOc1ccc(N(CC)C(=O)c2cc3c(=O)oc4ccccc4c3s2)cc1 | 8.87 | 
29 | OC(COc1ccc2ccccc2c1)Cn1cncn1 (centres undefined) | 10.2 | 
30 | NC(=O)COC(=O)/C=C/c1ccc2ccccc2n1 | 4.91 | 
31 | COc1cc(SC)ccc1C(=O)Nc1nc(C)cs1 | -80.7 | 
32 | CCOC(=O)c1nnn(CC(=O)NC(=O)Nc2ccccc2F)c1C(=O)OCC | -4.64 | 
33 | Cc1occc1C(=O)N1CCCc2ccccc21 | 23.4 | 
34 | CCN(CC)S(=O)(=O)c1ccc2c(c1)c(=O)c(C(=O)N1CCN(c3cccc(Cl)c3)CC1)cn2C | -7.2 | 
35 | NS(=O)(=O)c1ccc(Nc2nc(-c3ccccc3)cs2)cc1 | -10.2 | 
36 | O=C(CSCc1ccc(Cl)cc1)N1CCN(Cc2ccc3c(c2)OCO3)CC1 | -32.9 | 
37 | N/C(=N\OC(=O)c1ccc([N+](=O)[O-])cc1)c1ccccn1 |  | 6.31 µM (active)
38 | Cc1cccc(NC(=O)c2cc3c(C)nn(-c4ccccc4)c3s2)c1 | -20.2 | 
39 | Cc1ccc(Cl)cc1NC(=O)C(C)n1nnc2sc(-c3ccccc3)cc2c1=O (centres undefined) | 1.18 | 
40 | Cc1ccc(NS(=O)(=O)c2ccc3c(c2)CC(=O)N3)cc1Cl | -6.22 | 
41 | COc1cc(/C=C2/C(=O)ON=C2C)ccc1OCc1ccccc1F | -39.6 | 
42 | O=C(NCCCN1CCN(c2cccc(Cl)c2)CC1)c1nnc(Cc2ccc(F)cc2Cl)o1 | -27.3 | 
43 | CCOC(=O)c1cc2c(=O)n3ccccc3nc2n(CC2CCCO2)c1=NC(=O)c1ccccc1F (centres undefined) | 10.2 | 
44 | CC(=O)c1cccc(NC(=O)Nc2ccc(C)cc2)c1 | -13.7 | 
45 | CCNS(=O)(=O)c1cc(-c2nnc(Nc3cccc(C(F)(F)F)c3)c3ccccc23)ccc1C | -4.9 | 
46 | C/C(=N/NC(=O)c1ccc(NC(=O)c2ccc(F)cc2)cc1)c1ccccc1 | 10.8 | 
47 | N#Cc1ccccc1NC(=O)c1cccc(COc2ccc(Cl)cc2Cl)c1 |  | 0.794 µM (active)
48 | Cc1ccc(-n2c(=O)c3cccnc3n2CC(=O)NCc2ccc(F)cc2)cc1C | -1.87 | 
49 | Nc1ncc(-c2cc3ccccc3oc2=O)s1 |  | 15.8 µM (active)
50 | CCOC(=O)c1c(NC(=O)c2ccc(N3CCOCC3)c([N+](=O)[O-])c2)sc(C)c1C | -0.319 | 
51 | CC(=O)OC(C(=O)NC1CCCCC1)c1ccccc1 (centres undefined) | 8.55 | 
52 | CN(C)CCN=c1cc(-c2ccccc2)oc2ccc(Cl)cc12 |  | 15.8 µM (active)
53 | Cc1ccc(-c2cc(-c3coc4ccccc4c3=O)c3c(n2)-c2cc(Cl)ccc2OC3)cc1 | -0.83 | 
54 | Cc1cccc(N2CCN(C3=C(c4ccccc4)C(=O)c4ccccc43)CC2)c1C | 1.91 | 
